Data from PubChem BioAssay AID2315 (National Center for Advancing Translational Sciences (NCATS), 2010).
The campaign covered roughly 290,000 compounds. About 27,000 (9.3%) were called active. This excerpt belongs to a sample that is enriched for actives. A number with no mark means an inactive call. Cut-off read from the data, not from the text of the source: active = inhibition mostly above about 28% (no sharp cut-off); inactive = mostly below about 43%.

Test: A qHTS for Small Molecule Inhibitors of Shiga Toxin; note: 0% is about no effect
Conditions: Vero cells, Shiga toxin protein synthesis inhibition reporter; at 38.7 µM, active compounds read high

| Structure (SMILES) | inhibition |
| --- | --- |
| Cc1ccc(-c2nc(CS(=O)(=O)CC(=O)NCc3ccc4c(c3)OCO4)c(C)o2)cc1 | -3.19% |
| COc1ccccc1-c1nnc(NC(=O)c2ccc3ncsc3c2)o1 | 92.1% (active) |
| COc1ccc(-n2nnnc2SCC(=O)Nc2ccccc2)cc1 | -15.5% |
| CC(=O)c1sc(NC(=O)c2cccc3ccccc23)nc1C | 31.4% |
| CC(C)(C)NCc1cc(Br)ccc1OC1CCCC1 | -3.59% |
| CC(=O)N1CCc2c(sc(NC(=O)CCS(=O)(=O)c3ccccc3)c2C#N)C1 | 17.3% |
| COc1cccc(C(=O)Nc2ccc(NC(=O)c3ccco3)cn2)c1 | 124% (active) |
| COc1ccc(-c2onc3ccc(C(C)=O)cc23)cc1 | -4.4% |
| Cc1ccc(S(=O)(=O)N2CCN=C2SCc2c(F)cccc2Cl)cc1 | -2.63% |
| CC1=C(C(N)=O)C(c2ccc(F)cc2)n2nc(CCCO)nc2N1 (centres undefined) | -5.77% |
| COc1cccc(CN(C)CC2CCCN(CCc3ccc(Cl)cc3)C2)c1OC (centres undefined) | -3.67% |
| Cc1ccc(S(=O)(=O)N(CC(=O)NCc2ccco2)c2ccccc2C)cc1 | 9.67% |
| Cc1cccc(NC(=O)Nc2ccc3c(c2)OCO3)n1 | 76.3% (active) |
| CS(=O)(=O)Nc1cccc(C2=NN(C(=O)c3cccc(F)c3)C(c3cccs3)C2)c1 (centres undefined) | -7.67% |
| COc1cc(/C=N\NC(=O)C2C(=O)NCC2c2ccccc2)cc(OC)c1O (centres undefined) | -11.2% |
| COC(=O)c1ccc(C2C3=C(Nc4nnnn42)c2ccccc2OC3)cc1 (centres undefined) | -11.2% |
| C/C(=N/NC(=O)c1ccncc1)c1ccc2c(c1)OCO2 | 1.65% |
| Cc1cccnc1NC(=O)c1cccc(S(=O)(=O)N2CCN(c3ccc(F)cc3)CC2)c1 | -9.4% |
| Cc1cc(Br)ccc1NC(=S)NC1CCCC1 | 35.4% |
| CCOC(=O)C1(CCc2ccccc2)CCN(Cc2ccco2)CC1 | -2.54% |
| CCCc1ccc(OCC(=O)NNC(=S)NC(=O)c2ccco2)cc1 | -7.48% |
| S=c1[nH]nc(Nc2ccccc2)s1 | -13.5% |
| Cc1sc2ncn(CC(=O)NCCN(C)C)c(=O)c2c1S(=O)(=O)N1CCC(C)CC1 | 106% (active) |
| CC1CN(C(=O)CCC(=O)NCc2cccnc2)c2ccccc2O1 (centres undefined) | -5.3% |

| Structure (SMILES) | inhibition |
| --- | --- |
| CCc1nnc(NC(=O)/C=C/c2ccc(C)o2)s1 | 26.8% |
| Cc1ccc(C(=O)COc2cccc(NC(=O)c3ccco3)c2)cc1 | 14.8% |
| c1ccc(-c2cn3c(n2)CCc2ccc4cccnc4c2-3)cc1 | -6.84% |
| O=[N+]([O-])c1cc(C(F)(F)F)ccc1NN=C1CCCC1 | 9.47% |
| COc1ccc(C(=O)Nc2ccccc2C(=O)N2CCN(c3ccccc3)CC2)cc1 | -6.97% |
| Cc1csc(NC(=O)Nc2ccccc2[N+](=O)[O-])n1 | 67.7% (active) |
| O=C(O)CC/C(=N\NC(=O)c1ccc(F)cc1)c1ccc(Br)cc1 | 57.9% (active) |
| CCN(CC)Cc1cc(C(C)=O)ccc1O | -16.1% |
| O=C(O)c1cc([N+](=O)[O-])c(Nc2cccc3ccccc23)c([N+](=O)[O-])c1 | 1.25% |
| CCc1ccccc1NC(=O)NCCN1CCCCC1 | -9.72% |
| COc1ccc(NC(=O)C(CC(C)C)NC(=O)C2CCC(C)CC2)cc1 (centres undefined) | 35.8% |
| Cn1c(=NC(=O)C2CC2)sc2cc(F)cc(F)c21 | -1.62% |
| CCn1c(COc2ccccc2)nnc1SCC(=O)Nc1ccc2c(c1)OCCO2 | 4.75% |
| Brc1ccc(-c2nnc(-c3ccccc3)o2)o1 | 71.5% (active) |
| COc1cc(C2C3=C(CCCC3=O)OC3=C2C(=O)CCC3)ccc1OCC(=O)Nc1ccccc1 | 37.9% |
| O=C(c1cc(-c2ccc(Cl)cc2)on1)N1CCN(c2ccccc2)CC1 | 67.5% (active) |
| CN1/C(=C\C(=O)c2oc3ccccc3c2N)C(C)(C)c2ccccc21 | 14.5% |
| CC(=NCc1ccco1)c1c(C(F)(F)F)[nH]n(-c2nc3ccccc3s2)c1=O | 122% (active) |
| CC1CCC2CCCCC2N1C(=O)c1cc([N+](=O)[O-])cc([N+](=O)[O-])c1 (centres undefined) | -16.8% |
| COc1ccc(C2=NS(=O)(=O)N(C)C(C(=O)N(C)Cc3ccccc3)=C2)cc1 | 0.266% |
| COCCNC(=O)c1ccc2c(c1)ncn2-c1ccc(C)c(Cl)c1 | 19.9% |
| O=C(COc1ccc(Cl)cc1)Nc1ccc2c(c1)OCO2 | 71.8% (active) |
| Cc1cc(N(C)C)nc(Cl)n1 | -9.68% |
| Cc1cccn2c(=O)c(C=O)c(Nc3ccc(S(N)(=O)=O)cc3)nc12 | 3.64% |

| Structure (SMILES) | inhibition |
| --- | --- |
| Cc1ccc(O)c(CNc2nc3ccccc3[nH]2)c1 | 30.6% |
| Cc1ccc(N(C(=O)CNC(=O)c2ccco2)C(C(=O)NC2CCCC2)c2ccncc2)cc1 (centres undefined) | -7.6% |
| N/C(=N\OC(=O)c1ccc2c(c1)OCO2)c1ccc(Br)cc1 | 73.3% (active) |
| Cc1ccccc1N1CCN(C2CCCN(C(=O)c3cn4c(C)cccc4n3)C2)CC1 (centres undefined) | -3.16% |
| O=C(NCc1ccco1)c1nn2cccnc2c1Cl | 18.5% |
| S=C(NCc1ccco1)NCc1ccccc1Cl | 12.9% |
| Cc1c(C(=O)NC(C)C2CC3CCC2C3)cccc1[N+](=O)[O-] (centres undefined) | -7.71% |
| O=C(NC(=S)Nc1ccc(Cl)cc1Cl)C1CC1 | 97.9% (active) |
| Cc1cc(CNC(=O)C2CCC(=O)N(CCc3ccc(Cl)cc3)C2)no1 (centres undefined) | -7.54% |
| CC(C)c1ccc(NC(=O)[C@@H](NC(=O)N2CC(=O)Nc3ccccc32)C(C)C)cc1 | -1.19% |
| COC(=O)c1c(NC(=O)c2ccc(S(=O)(=O)N3CCOCC3)cc2)sc2c1CCN(C(C)C)C2 | -17.4% |
| CC1CCCN(c2ccc(C(=O)NCCc3ccccc3)cn2)C1 (centres undefined) | 78.5% (active) |
| CCNS(=O)(=O)c1ccc(CCC(=O)N2CCN(c3ccc(OC)cc3)CC2)cc1 | 13.1% |
| O=C(c1cc(-c2ccc(O)cc2)on1)N1CCOCC1 | 62% (active) |
| COc1ccc(NCCc2ccccn2)cc1 | 85% (active) |
| FC(F)(F)Oc1ccc(-c2cn3cccnc3n2)cc1 | 54.1% (active) |
| O=C(/C=C/c1ccc(Cl)cc1)Nc1ccc(S(=O)(=O)Nc2ncccn2)cc1 | 17% |
| Cc1ccc(S(=O)(=O)/N=C(/Nc2ccccn2)c2ccc(Cl)cc2)cc1 | 31.5% (active) |
| CCc1ccc(CN(C)C(=O)C2CCC(=O)N(Cc3cccc(OC)c3)C2)nc1 (centres undefined) | 22.8% |
| Cc1ccc(-c2nnc(CN3CCN(C)CC3)o2)cc1 | 21.4% |
| CCOC(=O)c1ccccc1NC(=O)CC1Nc2ccccc2NC1=O (centres undefined) | -1.95% |
| CC1(C)Cc2ccccc2/C(=C/C(=O)c2ccccc2)N1 | -3.39% |
| COc1ccc(-c2noc(-c3cccc(OC)c3OC)n2)cc1OC | 64.7% (active) |
| Cc1ccc(NC(=O)OCCNC(=O)c2ccncc2)cc1 | 47.9% |

| Structure (SMILES) | inhibition |
| --- | --- |
| Cc1ccc(C(=O)NNC2=Nc3cc([N+](=O)[O-])ccc3OC2)cc1 | 40.3% |
| COc1ccc(N2CCN(C(=O)CCc3nc(-c4ccc(C)cc4)no3)CC2)cc1 | -8.71% |
| COC(=O)c1c(-c2ccc(C)cc2)csc1N | -0.659% |
| Cc1cc(C)cc(NC(=O)N2CCCCCCC2)c1 | -6.48% |
| COc1ccc(N(C(=O)c2snc(C(N)=O)c2N)C(C(=O)NC2CCCC2)c2ccc(C)o2)c(OC)c1 (centres undefined) | -6.03% |
| O=C1N=C(N2CCc3ccccc3C2)S/C1=C\c1ccc(O)cc1 | 33% |
| Cc1cc(C)c2c(=O)[nH]c(SCC(=O)Nc3ccc(Br)cc3)nc2n1 | 3.52% |
| COc1ccc(Cc2nnc(SC)[nH]c2=O)cc1 | -10.4% |
| Cc1cccc(C(=O)N2CCc3c([nH]c4ccccc34)C2CC(C)C)n1 (centres undefined) | 52.7% (active) |
| O=C(C1CCCN(S(=O)(=O)c2ccccc2)C1)N1CCN(c2ccc(F)cc2)CC1 (centres undefined) | -6.64% |
| CC(C)(C)NC(=O)NC(=O)COC(=O)Cc1ccc(Cl)cc1Cl | 16.6% |
| CN(CCO)c1ccc(/C=N/Nc2nncc3ccccc23)cc1 | 41.9% (active) |
| CC(=O)N1CCN(C(=O)C2(NC(=O)Nc3ccc(C)cc3)CCCCC2)CC1 | 23.1% |
| CCOC(=O)C1CCN(C(=O)Cn2nc(C)c3c(C)n(-c4ccccc4)nc3c2=O)CC1 | -6.47% |
| CC(C)CN(CC(C)C)C(=O)CN1c2cccc3cccc(c23)S1(=O)=O | 2.89% |
| N#Cc1c(NC(=O)C2CC(Cl)=CCC2C(=O)O)sc2c1CCCCC2 (centres undefined) | 18.3% |
| COc1cc(/C=N\NC(=O)CNC(=O)c2cccc([N+](=O)[O-])c2)ccc1O | -6.08% |
| CCCOc1ccc(Cn2ccnc2)cc1[N+](=O)[O-] | -8.54% |
| Cc1cc(C(=O)NCCc2ccc(Cl)cc2)n(-c2ccccc2)n1 | -4.98% |
| COc1cccc(N(CC(=O)NC2CCCCCC2)S(=O)(=O)c2ccccc2)c1 | -29.3% |
| Cc1cc(C(F)F)n2nc(C(=O)Nc3ccc(S(=O)(=O)NC45CC6CC(CC(C6)C4)C5)cc3)nc2n1 | -15.3% |
| CC(C)OC(=O)c1ccc(COc2ccc3ccc(=O)oc3c2)o1 | 56.4% (active) |
